Among the data in PubChem BioAssay (Tox21) are outcome and Potency values, retold here.

“And” between values parts separate entries of the source, which are not always exact repeats. Identical values can stand only once. Results filed as inconclusive are left out. Some compounds were tested as several samples or in several runs, with calls that do not always agree. The source made the active and inactive calls. Unless noted, calls follow the shape of the full dose curve.

Test [1] can be described thus: qHTS assay to identify small molecule agonists of the sonic hedgehog signaling (Shh) pathway (AID 1259368).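 Also: NIH/3T3-derived 3T3Gli1-Luc cells carrying a stable Gli1-driven firefly luciferase reporter; nearly all actives have a fitted effect of over 15% in size.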 As to conditions: NIH/3T3 Gli1-Luc reporter, luciferase, 24 h, stronger effect = higher value; series mostly up to 92.4 µM. Summed up:
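Luminescence was read after 30 min at room temperature with luciferase reagent. Before that, 3T3Gli1-Luc cells (NIH/3T3 clone, stable Gli1-Luc reporter; 2,000/well) were exposed to compounds for 24 hr at 37C, 5% CO2, compounds being added 4 hr post-plating.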
A general note: Quantitative high-throughput screening tests each substance at several concentrations.

The nature of test [2]: qHTS assay to identify small molecule antagonists of the sonic hedgehog signaling (Shh) pathway (AID 1259369). Also: nearly all actives have a fitted effect of over 45% in size. Also: potency is read from the fitted curve at half-maximal effect. As to conditions: NIH/3T3 Gli1-Luc reporter, Shh antagonist, luminescence 24 h; series mostly up to 92.4 µM. Summed up: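 Antagonist mode: compound added to 3T3 Gli1-Luc cells followed by conditioned-medium stimulation, 24 h at 37 C, 5% CO2. Inhibition taken as loss of Gli1-driven luciferase luminescence.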

Test [3] has as its target Estrogen receptor beta (Homo sapiens) (UniProt Q92731). In words: qHTS assay to identify small molecule agonists of the estrogen receptor beta (ER-beta) signaling pathway (AID 1259377; active = well fitted activation curve with a large enough effect in the signal ratio in the repeat runs, not every such curve was filed as active; the % refers to the signal ratio). As to conditions: ER-beta-UAS-bla HEK293T, beta-lactamase FRET ratio, 16 h; series mostly up to 92.4 µM. An outline of the steps:
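Agonist mode cell assay in GripTite HEK293T cells expressing an ER-beta fusion that drives beta-lactamase from an Upstream Activator Sequence; 16 hr compound exposure at 37C, then 2 h LiveBLAzer B/G FRET substrate at room temperature, fluorescence read-out.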

Test [4] is described as follows: qHTS assay to identify small molecule agonists of the androgen receptor (AR) signaling pathway in the presence of an antagonist - cell viability counter screen (AID 1259379; active = well fitted curve in the direction sought with a large enough effect in the repeat runs; an effect the other way counts as inactive or inconclusive; also: nearly all actives have a fitted effect of over 25% in size; also: potency is read from the fitted curve at half-maximal effect). The conditions noted are these: MDA-kb2 viability, CellTiter-Fluor, 16 h; series mostly up to 92.4 µM. Summed up:
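Cytotoxicity counter-screen run in the same wells as the nilutamide-challenged (3.0 µM final) AR agonist assay in MDA-kb2 cells. Compounds tested at 15 concentrations for 16 h, 37 °C without CO2; CellTiter-Fluor fluorescence read.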

Test [5] is described as follows: qHTS assay to identify small molecule agonists of the estrogen receptor beta (ER-beta) signaling pathway - cell viability counter screen (AID 1259380; active = well fitted curve in the direction sought with a large enough effect in the repeat runs; an effect the other way counts as inactive or inconclusive; also: nearly all actives have a fitted effect of over 30% in size). The conditions noted are these: ER-beta-bla HEK293T viability, CellTiter-Glo luminescence, 16 h; series mostly up to 92.4 µM. An outline of the steps:
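Cell viability counter screen: CellTiter-Glo luminescence (30 min, room temperature) measured in the same wells as the beta-lactamase readout, after 16 hr compound exposure at 37C of ER-beta-bla HEK293T cells in 2% charcoal-stripped FBS medium.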

Test [6] can be described thus: qHTS assay to identify small molecule antagonists of the estrogen receptor beta (ER-beta) signaling pathway - cell viability counter screen (AID 1259382; active = well fitted curve in the direction sought with a large enough effect in the repeat runs; an effect the other way counts as inactive or inconclusive; also: nearly all actives have a fitted effect of over 55% in size). As to conditions: ER-beta-UAS-bla HEK293T viability, CellTiter-Glo luminescence, 16 h; series mostly up to 92.4 µM. Summed up: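 Cytotoxicity was measured in the same wells by CellTiter-Glo luminescence after 30 min at room temperature. Cells were ER-beta-bla HEK293T in charcoal-stripped serum, given compound together with 1 nM E2 and incubated 16 h at 37C.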

A short description of test [7]: qHTS assay to identify small molecule agonists or antagonists of the thyroid stimulating hormone receptor (TSHR) signaling pathway - wild type cell line counter screen (AID 1259384). As to conditions: HEK293 wild type, cAMP HTRF counter-screen, stronger effect = higher value; series mostly up to 92.4 µM. Summed up: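 Wild-type HEK293 cells were plated 18 h at 37 C/5% CO2, pin-dosed with compound plus Ro20-1724 medium, held 30 min at room temperature, then given cAMP-d2 and anti-cAMP-cryptate; fluorescence was read after 1 h. Fifteen concentrations, triplicate.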

Test [8] deals with Androgen receptor (Homo sapiens) (UniProt P10275). In words: qHTS assay to identify small molecule agonists of the androgen receptor (AR) signaling pathway in the presence of an antagonist (AID 1259381). Also: nearly all actives have a fitted effect of over 15% in size. Also: potency is read from the fitted curve at half-maximal effect. The conditions noted are these: MDA-kb2 MMTV-luciferase, AR agonist + nilutamide, 16 h; series mostly up to 92.4 µM. Summed up:
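Agonist-mode confirmation run against 3.0 uM final nilutamide: compounds titrated at 15 concentrations onto MDA-kb2 MMTV-luciferase reporter cells. Luminescence measured with ONE-Glo following 16 hr incubation, 37C, 0% CO2.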

Test [9] has as its target Estrogen receptor (Homo sapiens) (UniProt P03372). In words: qHTS assay to identify small molecule agonists of the estrogen receptor alpha (ER-alpha) signaling pathway in the presence of an antagonist (AID 1259383). Also: nearly all actives have a fitted effect of over 15% in size. Also: potency is read from the fitted curve at half-maximal effect. As to activation: top concentration of the series differs between compounds. As to conditions: VM7Luc4E2 cells, ERE-luciferase, +ICI-182,780, 22 h; series mostly up to 92.4 µM. Summed up:
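Agonist-mode confirmation run in the presence of 10.0nM (final) ICI-182,780 antagonist. The reporter was ERE-driven luciferase in VM7Luc4E2 cells, grown in charcoal-stripped serum. Cells were exposed to 15-concentration compound series for 22hr, then ONE-Glo luminescence was read.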

Test [10] addresses Estrogen receptor beta (Homo sapiens) (UniProt Q92731). In words: qHTS assay to identify small molecule antagonists of the estrogen receptor beta (ER-beta) signaling pathway (AID 1259378; active = well fitted inhibition curve with a large enough effect in the signal ratio in the repeat runs, not every such curve was filed as active; the % refers to the signal ratio). As to conditions: ER-beta-UAS-bla HEK293T, beta-lactamase FRET ratio, 16 h; series mostly up to 92.4 µM. Summed up:
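ER-beta-UAS-bla HEK293T (GripTite) cells in 2% charcoal-stripped FBS medium were preincubated 6 hr at 37C, dosed with compound, then stimulated with 1 nM E2 (final) for 16 hr; beta-lactamase reporter read by B/G FRET fluorescence after 2 hr substrate loading.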

Chain of Estrogen receptor (Homo sapiens) (P03372 whole entry, looked up): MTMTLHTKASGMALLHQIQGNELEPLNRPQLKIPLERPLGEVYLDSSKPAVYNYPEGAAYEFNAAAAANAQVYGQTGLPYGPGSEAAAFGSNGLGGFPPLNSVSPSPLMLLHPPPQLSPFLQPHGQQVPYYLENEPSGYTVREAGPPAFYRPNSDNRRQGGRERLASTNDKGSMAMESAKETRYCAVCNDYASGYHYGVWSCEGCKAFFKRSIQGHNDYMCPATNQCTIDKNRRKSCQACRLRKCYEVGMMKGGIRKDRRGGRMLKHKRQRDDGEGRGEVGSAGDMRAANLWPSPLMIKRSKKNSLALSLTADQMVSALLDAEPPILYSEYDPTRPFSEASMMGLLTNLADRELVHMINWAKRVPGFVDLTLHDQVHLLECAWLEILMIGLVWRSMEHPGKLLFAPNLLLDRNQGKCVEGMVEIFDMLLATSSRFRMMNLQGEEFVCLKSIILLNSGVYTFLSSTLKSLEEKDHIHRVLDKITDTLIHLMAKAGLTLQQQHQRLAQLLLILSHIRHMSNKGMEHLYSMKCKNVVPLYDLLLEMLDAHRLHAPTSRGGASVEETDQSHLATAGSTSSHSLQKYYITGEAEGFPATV
Chain of Androgen receptor (Homo sapiens) (P10275 whole entry, looked up): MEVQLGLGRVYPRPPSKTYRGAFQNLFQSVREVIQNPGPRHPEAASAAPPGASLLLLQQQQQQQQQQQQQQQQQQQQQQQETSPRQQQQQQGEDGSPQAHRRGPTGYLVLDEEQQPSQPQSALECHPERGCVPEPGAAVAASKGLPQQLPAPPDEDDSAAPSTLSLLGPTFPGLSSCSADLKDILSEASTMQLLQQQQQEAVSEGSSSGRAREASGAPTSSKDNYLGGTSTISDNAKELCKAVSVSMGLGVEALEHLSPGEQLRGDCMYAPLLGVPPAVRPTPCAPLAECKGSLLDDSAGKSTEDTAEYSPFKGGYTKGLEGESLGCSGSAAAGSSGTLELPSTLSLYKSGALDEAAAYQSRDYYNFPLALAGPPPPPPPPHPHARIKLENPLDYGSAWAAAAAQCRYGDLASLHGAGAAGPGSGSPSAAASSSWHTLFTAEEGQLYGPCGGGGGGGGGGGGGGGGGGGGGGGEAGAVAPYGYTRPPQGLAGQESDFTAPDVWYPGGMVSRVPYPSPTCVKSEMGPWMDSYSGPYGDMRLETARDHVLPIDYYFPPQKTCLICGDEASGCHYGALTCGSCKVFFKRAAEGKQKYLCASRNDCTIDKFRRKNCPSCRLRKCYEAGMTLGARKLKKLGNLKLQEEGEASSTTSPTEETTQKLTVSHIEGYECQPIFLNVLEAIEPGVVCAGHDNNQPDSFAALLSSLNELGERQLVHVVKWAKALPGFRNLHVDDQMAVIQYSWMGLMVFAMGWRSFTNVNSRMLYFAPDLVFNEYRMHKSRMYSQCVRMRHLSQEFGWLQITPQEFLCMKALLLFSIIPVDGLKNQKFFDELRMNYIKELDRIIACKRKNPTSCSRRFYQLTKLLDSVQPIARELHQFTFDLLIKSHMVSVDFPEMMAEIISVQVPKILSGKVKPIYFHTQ
Chain of Estrogen receptor beta (Homo sapiens) (Q92731 whole entry, looked up, the tested form may be a part): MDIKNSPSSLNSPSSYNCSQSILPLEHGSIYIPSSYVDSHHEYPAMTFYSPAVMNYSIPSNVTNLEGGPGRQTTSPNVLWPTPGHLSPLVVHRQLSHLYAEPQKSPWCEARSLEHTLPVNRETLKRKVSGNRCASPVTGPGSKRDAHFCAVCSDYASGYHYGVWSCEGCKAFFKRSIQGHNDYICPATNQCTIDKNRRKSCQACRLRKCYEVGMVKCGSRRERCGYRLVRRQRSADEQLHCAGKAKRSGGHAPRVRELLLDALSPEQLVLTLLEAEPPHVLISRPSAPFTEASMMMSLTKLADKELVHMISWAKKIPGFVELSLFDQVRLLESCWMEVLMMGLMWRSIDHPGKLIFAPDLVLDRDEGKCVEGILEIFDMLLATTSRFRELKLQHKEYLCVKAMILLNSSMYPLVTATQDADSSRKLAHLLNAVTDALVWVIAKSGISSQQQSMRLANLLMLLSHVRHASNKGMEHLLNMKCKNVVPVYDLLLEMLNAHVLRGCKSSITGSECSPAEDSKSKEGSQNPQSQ

Take `CCOC(=O)C(SP(=S)(OC)OC)c1ccccc1` (stereo not drawn): the compound was called inactive in [1] and in test [7]. Further, the Potency entry in [2], in [3], in test [4], in test [5] and in [6] was “inactive” throughout.
For the compound `CCOC(=O)CC(SP(=S)(OC)OC)C(=O)OCC` (stereo not drawn), the result in test [1] and in test [7] was inactive. For the same compound, the Potency result in [2], in test [4], in test [5], in test [6] and in test [9] was “inactive” each time. Also, in test [8], the Potency is 27.3 µM (active) and inactive.
As to `CNC(=O)O/N=C(/CSC)C(C)(C)C`, the result in test [1] and in test [7] was inactive. Moreover, the Potency entry in [2], in test [4], in test [5], in test [8], in [6] and in test [9] was “inactive” each time.
For `CC(C)NCC(O)c1ccc([N+](=O)[O-])cc1` (stereo not drawn), the compound was called inactive in test [1] and in test [7]. Further, the Potency result in test [2], in test [3], in [4], in [5] and in test [6] was “inactive” each time.
For `N=C(N)[Se]`, the outcome in test [1], in test [10] and in [7] was inactive. Moreover, the Potency entry in [2], in test [4], in test [6] and in [9] was “inactive” each time.
For `CNC(=O)Oc1ccccc1C(C)C`, the outcome in [1] and in test [7] was inactive. Moreover, the Potency result in [2], in [4], in test [5], in [8], in test [6] and in [9] was “inactive” throughout.
Take `CCC1(CC)C(=O)C=CNC1=O`: the compound was classed as inactive in [1] and in [7]. In addition, the Potency entry in test [2], in [3], in [4], in [5], in test [6] and in [9] was “inactive” in each case.
For `C[C@H]1CCCC(=O)CCC/C=C/c2cc(O)cc(O)c2C(=O)O1`, the result in test [1] was inactive. The Potency is 14.8 µM (active) and inactive in test [2]; 46.8 µM (active) and inactive in test [4]; 41.7 nM (active) and 56.3 nM (active) in test [9]. The Potency result in test [5], in test [8] and in test [6] was “inactive” in each case.
For `COc1cc(CC(C)N)cc(OC)c1OC` (stereo not drawn), the result in [1] and in [7] was inactive. Also, the Potency entry in test [2], in test [3], in [4], in test [5], in [6] and in [9] was “inactive” throughout.
